This passage reports max response and Potency results from PubChem BioAssay (NCATS).

Molecules are shown by their SMILES. Records with an inconclusive call do not appear. Where a call stands in place of a potency, no number is given. Active and inactive are the calls of the source. Unless noted, the call rests on the fitted dose curve; in most records, active means well fitted inhibition curve with a large enough effect; inconclusive means small, poorly fitted or top-dose-only effect; inactive means flat fitted curve, though single readings scatter.
Potency means the concentration at half of the fitted maximal effect.

Retinoic acid receptor RXR-alpha (Homo sapiens), sequence (P19793 whole entry, looked up): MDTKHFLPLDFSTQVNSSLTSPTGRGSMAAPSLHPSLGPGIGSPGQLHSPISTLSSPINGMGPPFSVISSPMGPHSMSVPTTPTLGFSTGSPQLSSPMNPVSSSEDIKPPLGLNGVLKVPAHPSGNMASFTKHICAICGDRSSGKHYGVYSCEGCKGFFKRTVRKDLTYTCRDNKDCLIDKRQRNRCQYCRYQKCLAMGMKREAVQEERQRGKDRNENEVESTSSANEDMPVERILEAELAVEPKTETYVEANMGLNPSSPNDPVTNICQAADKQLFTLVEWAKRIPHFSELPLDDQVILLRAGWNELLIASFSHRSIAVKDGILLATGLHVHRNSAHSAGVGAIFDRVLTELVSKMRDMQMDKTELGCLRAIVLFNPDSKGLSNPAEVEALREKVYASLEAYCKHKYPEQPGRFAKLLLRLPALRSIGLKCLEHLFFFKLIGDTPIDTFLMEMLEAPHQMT
Voltage-gated inwardly rectifying potassium channel KCNH2 (Homo sapiens), sequence (Q12809 whole entry, looked up): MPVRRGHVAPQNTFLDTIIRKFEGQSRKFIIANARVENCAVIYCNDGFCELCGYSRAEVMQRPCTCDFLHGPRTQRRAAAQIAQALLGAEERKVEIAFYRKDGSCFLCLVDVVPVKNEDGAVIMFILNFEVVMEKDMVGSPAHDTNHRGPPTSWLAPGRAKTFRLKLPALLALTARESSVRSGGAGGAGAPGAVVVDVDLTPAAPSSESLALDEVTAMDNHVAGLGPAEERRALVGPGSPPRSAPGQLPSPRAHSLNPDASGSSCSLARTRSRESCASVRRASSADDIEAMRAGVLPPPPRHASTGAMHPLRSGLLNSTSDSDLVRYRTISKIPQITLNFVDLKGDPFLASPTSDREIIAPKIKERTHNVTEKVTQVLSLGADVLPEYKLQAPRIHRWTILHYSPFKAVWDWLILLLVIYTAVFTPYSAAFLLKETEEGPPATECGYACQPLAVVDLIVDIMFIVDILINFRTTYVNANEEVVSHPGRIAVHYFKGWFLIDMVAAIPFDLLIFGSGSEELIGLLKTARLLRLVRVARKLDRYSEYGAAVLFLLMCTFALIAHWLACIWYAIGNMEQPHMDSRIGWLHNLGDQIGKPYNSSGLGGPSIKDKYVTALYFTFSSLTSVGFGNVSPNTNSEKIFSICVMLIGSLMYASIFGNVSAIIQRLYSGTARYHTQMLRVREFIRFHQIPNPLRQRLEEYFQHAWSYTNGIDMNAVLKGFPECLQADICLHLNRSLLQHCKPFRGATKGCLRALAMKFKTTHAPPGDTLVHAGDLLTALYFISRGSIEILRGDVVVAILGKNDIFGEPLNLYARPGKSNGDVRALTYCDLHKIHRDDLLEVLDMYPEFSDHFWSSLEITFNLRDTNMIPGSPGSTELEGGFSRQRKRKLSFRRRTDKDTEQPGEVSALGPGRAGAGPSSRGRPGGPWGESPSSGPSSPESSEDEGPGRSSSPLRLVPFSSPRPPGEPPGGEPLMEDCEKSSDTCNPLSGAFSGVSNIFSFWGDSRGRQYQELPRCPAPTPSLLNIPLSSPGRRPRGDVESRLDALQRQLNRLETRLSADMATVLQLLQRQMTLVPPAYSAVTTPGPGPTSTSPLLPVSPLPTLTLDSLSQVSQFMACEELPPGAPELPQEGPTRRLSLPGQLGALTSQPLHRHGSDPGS

System in the first test: not listed separately
Description: qHTS assay for small molecule antagonists of retinoid X receptor alpha signaling (AID 588546; active means well fitted inhibition curve with a large enough effect in the signal ratio, with a control signal flat, not every such curve was filed as active; the % refers to the signal ratio;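 on max response: cells stimulated with 9-cis-retinoic acid as agonist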). Particulars: HEK293T RXRa-UAS-bla, beta-lactamase ratio, antagonist mode; measured here: W530 green channel, cytotoxicity proxy. The gist of the method:
(§1)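 Beta-lactamase reporter inhibition, read as CCF4 fluorescence ratio (ex 405, em 460/530 nm) after 2 h at RT. HEK293T UAS-bla cells, 2500/well, were stimulated with 9-cis-RA at 500 or 100 nM final alongside test compound for 18 h at 37 C.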
With `C[CH2][Hg][S]c1ccccc1C(=O)O`, the max response is -29.7%. On to `O=[N+]([O-])c1ccc(F)c([N+](=O)[O-])c1`, for which the max response is -4.46%. As to `CC[C@H](C)[C@H]1O[C@]2(C=C[C@@H]1C)C[C@@H]1C[C@@H](C/C=C(\C)[C@@H](O[C@H]3C[C@H](OC)[C@@H](O[C@H]4C[C@H](OC)[C@@H](O)[C@H](C)O4)[C@H](C)O3)[C@@H](C)/C=C/C=C3\CO[C@@H]4[C@H](O)C(C)=C[C@@H](C(=O)O1)[C@]34O)O2`, the max response was -21.4%.

The next test has as its target Retinoic acid receptor RXR-alpha (Homo sapiens) (UniProt P19793). The test is described as above. The conditions noted are these: HEK293T RXRa-UAS-bla, beta-lactamase ratio, antagonist mode. The gist of the method: as §1
Take `C[CH2][Hg][S]c1ccccc1C(=O)O`: the Potency was 2.24 µM (active).

Turning to `O=[N+]([O-])c1ccc(F)c([N+](=O)[O-])c1`, the max response is 1.55% (inactive).

`CC[C@H](C)[C@H]1O[C@]2(C=C[C@@H]1C)C[C@@H]1C[C@@H](C/C=C(\C)[C@@H](O[C@H]3C[C@H](OC)[C@@H](O[C@H]4C[C@H](OC)[C@@H](O)[C@H](C)O4)[C@H](C)O3)[C@@H](C)/C=C/C=C3\CO[C@@H]4[C@H](O)C(C)=C[C@@H](C(=O)O1)[C@]34O)O2`: the Potency was 12.6 µM (active).

The next test concerns the target Voltage-gated inwardly rectifying potassium channel KCNH2 (Homo sapiens) (UniProt Q12809). Description: qHTS Assay for Small Molecule Inhibitors of the Human hERG Channel Activity (AID 588834).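 Further: lower thallium flux fluorescence means stronger hERG block; nearly all actives have a fitted effect of over 50% in size.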 The conditions noted are these: U2OS BacMam hERG, FluxOR thallium flux fluorescence; series mostly up to 46.1 µM. The gist of the method: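 Concentration-response qHTS measuring drop in thallium-sensitive dye signal. U2OS cells carrying BacMam hERG; compound exposure ~10 min, then stimulation buffer and 2 min read at 1 sec intervals.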
For `C[CH2][Hg][S]c1ccccc1C(=O)O`, the Potency entry was “inactive”. The same measure, in the same setting: the result for `C[C@H]1CC[C@]2(NC1)O[C@H]1C[C@H]3[C@@H]4CC[C@H]5C[C@@H](O[C@@H]6O[C@H](CO)[C@H](O[C@@H]7O[C@H](CO)[C@@H](O)[C@H](O[C@@H]8OC[C@@H](O)[C@H](O)[C@H]8O)[C@H]7O[C@@H]7O[C@H](CO)[C@@H](O)[C@H](O)[C@H]7O)[C@H](O)[C@H]6O)CC[C@]5(C)[C@H]4CC[C@]3(C)[C@H]1[C@@H]2C` reads 15.8 µM (active); that for `CN(C)[C@H](Cc1ccccc1)c1ccccc1`, “inactive”; that for `C=CC[C@]1(O)CC[C@H]2[C@@H]3CCC4=CCCC[C@@H]4[C@H]3CC[C@@]21C`, “inactive”. As to `C[N+](C)(C)CCOC(=O)CBr`, the Potency result is “inactive”.

In the case of `CNc1ccc2oc(C[C@H]3O[C@@]4(CC[C@H]3C)O[C@H]([C@H](C)C(=O)c3ccc[nH]3)[C@H](C)C[C@H]4C)nc2c1C(=O)O`, the Potency is 3.16 µM (active).

As for `C[Se]C[C@H](N)C(=O)O`, the Potency result was “inactive”. With `O=C1C=C2C=C[C@@H]3C[C@@]2(O1)[C@H]1CCCCN31`, the Potency entry is “inactive”. As to `NC(=O)c1ccc(OCC(O)CN2CC=C(c3ccc(F)cc3)CC2)cc1` (centres undefined), the Potency was 7.94 µM (active). Still for that read-out and setting: as for `C[N+]1([O-])[C@@H]2CC[C@H]1CC(OC(=O)C(CO)c1ccccc1)C2` (some centres undefined), the entry is “inactive”. Same read-out and setting: the result for `CCNC1(c2cccs2)CCCCC1=O` (centres undefined) reads “inactive”; that for `OC1CCCCC1N1CCC(c2ccccc2)CC1` (centres undefined), “inactive”; that for `CCN(CC)CCO[C@H]1CC[C@@]2(C)C(=CC[C@@H]3[C@@H]2CC[C@]2(C)C(=O)CC[C@@H]32)C1`, “inactive”. Same read-out and setting: as for `CC[C@H](C)[C@H]1O[C@]2(C=C[C@@H]1C)C[C@@H]1C[C@@H](C/C=C(\C)[C@@H](O[C@H]3C[C@H](OC)[C@@H](O[C@H]4C[C@H](OC)[C@@H](O)[C@H](C)O4)[C@H](C)O3)[C@@H](C)/C=C/C=C3\CO[C@@H]4[C@H](O)C(C)=C[C@@H](C(=O)O1)[C@]34O)O2`, the entry is “inactive”; as for `CN1[C@H]2CC[C@@H]1[C@@H](C(=O)O)[C@@H](OC(=O)c1ccccc1)C2`, “inactive”.

Take `COC(=O)N1CCN(C(=O)Cc2ccc(Cl)c(Cl)c2)C(CN2CCCC2)C1` (centres undefined): the Potency is 11.2 µM (active). In the case of `N[C@@H](Cn1oc(=O)[nH]c1=O)C(=O)O`, the Potency result is “inactive”.

Consider `CCCCC[C@@H](O)C1C(=O)OC(C)[C@H](O)/C=C/C=C/C=C/C=C/C=C(\C)C(O)C(O)C(O)C[C@H](O)C[C@H](O)C[C@H](O)C[C@H](O)C[C@@H]1O` (some centres undefined), for which the Potency result is “inactive”.

For `C=CCN1CC[C@]23c4c5ccc(O)c4O[C@H]2/C(=N/NC(=O)c2ccccc2)CC[C@@]3(O)[C@H]1C5`, the Potency was 3.16 µM (active). Same read-out and setting: as for `NC(N)=NOCC[C@H](N)C(=O)O`, the entry is “inactive”; as for `Nc1ccc(CCN2CCN(c3cccc(C(F)(F)F)c3)CC2)cc1`, 2.24 µM (active).

Regarding `C[C@]12CC[C@H](OS(=O)(=O)O)CC1=CC[C@@H]1[C@@H]2CC[C@]2(C)C(=O)CC[C@@H]12`, the Potency entry was “inactive”. `Clc1ccc(N2CC3CCC(C2)N3)nn1`: the Potency entry was “inactive”.

In the case of `C[N+](C)(C)CC#CCOC(=O)Nc1cccc(Cl)c1`, the Potency entry is “inactive”. On to `CNc1ccc(C(=O)CC(O)CCC(C)C2OC(=O)CC(O)CC(=O)CC(O)CC(O)CC(O)CC(O)CC3(O)CC(O)C(C(=O)OC)C(CC(O[C@@H]4O[C@H](C)[C@@H](O)[C@H](N)[C@@H]4O)/C=C/C=C/C=C/C=C/C=C/C=C/C=C/C2C)O3)cc1` (some centres undefined), for which the Potency result was “inactive”. The same measure, in the same setting: the result for `CCN(CC)c1ncnc2c1ncn2[C@@H]1O[C@H](COP(=O)(O)OP(=O)(O)C(Br)(Br)P(=O)(O)O)[C@@H](O)[C@H]1O` reads “inactive”; that for `NC(=O)c1cc(N2CC2)c([N+](=O)[O-])cc1[N+](=O)[O-]`, “inactive”. Take `CC(=O)O[C@H]1C[C@H](O[C@H]2[C@@H](O)C[C@H](O[C@H]3[C@@H](O)C[C@H](OC4CC[C@@]5(C)[C@H](CC[C@@H]6[C@@H]5CC[C@]5(C)[C@@H](C7=CC(=O)OC7)CC[C@]65O)C4)O[C@@H]3C)O[C@@H]2C)O[C@H](C)[C@H]1O[C@@H]1O[C@H](CO)[C@@H](O)[C@H](O)[C@H]1O` (some centres undefined): the Potency entry was “inactive”. On the same count and under the same terms, the result for `C[N+]1(C)CCN(c2ccccc2)CC1` reads “inactive”; that for `C/C(O)=C(\C#N)C(=O)Nc1cc(Br)ccc1Br`, “inactive”.

For the molecule `Cc1o[nH]c(=O)c1CC(N)C(=O)O` (centres undefined), the Potency result was “inactive”. On to `OC[C@@H](O)[C@H]1O[C@@H]2O[C@@H](C(Cl)(Cl)Cl)O[C@@H]2[C@H]1O`, for which the Potency result was “inactive”. On the same count and under the same terms, the result for `CCN(CCCl)Cc1ccccc1Br` reads “inactive”; that for `C[C@]12CC[C@H]3[C@@H](CC[C@@]45O[C@@H]4C(O)=C(C#N)C[C@]35C)[C@@H]1CC[C@@H]2O`, “inactive”. On the same count and under the same terms, as for `COc1ccc2c(c1)[C@@]13CCCC[C@H]1[C@@H](C2)NCC3`, the figure is 11.2 µM (active). Still for that read-out and setting: the result for `CC(C)CCC(=O)O[C@H]1CC[C@H]2[C@@H]3CCC4=CC(=O)CC[C@]4(C)[C@H]3CC[C@]12C` reads 25.1 µM (active); that for `CC(N)c1cccc(Cl)c1Cl` (centres undefined), “inactive”; that for `C#CCN[C@H](C)Cc1ccccc1`, “inactive”.
